This is an account of results in PubChem BioAssay (EPA / NIEHS).

Molecules are shown by their SMILES. “And” between values parts separate entries of the source, which are not always exact repeats. Equal entries are not always repeated. A structure can be active in one record and inactive in another. The source made the active and inactive calls. Rule for the calls: active = hit-call score of the fitted dose curve at least 0.9, where 1 is the maximum; inactive = score below 0.9.

The nature of this test: APR_HepG2_CellLoss_72hr: Apredica 72-hour HepG2 Assay for Cell Loss (AID 2282915). Particulars: high-content imaging. Here is the method: APR_HepG2_72hr is a cell-based, multiplexed-readout assay that uses HepG2, a human liver cell line, with measurements taken at 72 hours after chemical dosing in a 384-well plate.APR_HepG2_CellLoss_72hr is one of 10 assay component(s) measured or calculated from the APR_HepG2_72hr assay. It is designed to make measurements of cell number, a form of viability reporter, as detected with fluorescence intensity signals by HCS Fluorescent Imaging technology.Data from the assay component APR_HepG2_CellLoss_72hr was analyzed into 1 assay endpoint. This assay endpoint, APR_HepG2_CellLoss_72hr, was analyzed with bidirectional fitting relative to DMSO as the negative control and baseline of activity. Using a type of viability reporter, measures of all nuclear dna for gain or loss-of-signal activity can be used to understand the viability at the cellular-level. Furthermore, this assay endpoint can be referred to as a secondary readout, because this assay has produced multiple assay endpoints where this one serves a viability function. To generalize the intended target to other relatable targets, this assay endpoint is annotated to the cell cycle intended target family, where the subfamily is proliferation.
Cells were treated with dimethyl sulfoxide (DMSO) as a solvent control at a final concentration of 0.5% v/v or with compounds in DMSO with a resulting final DMSO concentration of 0.5% v/v. Compound treatment was done at concentrations of 0.39, 0.78, 1.56, 3.12, 6.24, 12.5, 25, 50, 100, and 200 uM in duplicate on each plate. Cells were treated with compounds for 1, 24, or 72 hr. Carbonyl […] m-chloro-phenylhydrazone (CCCP) and taxol were used as positive controls for mitochondrial function and cytoskeletal stability, respectively; DMSO served as the negative control for this experiment. Cells were fixed by the direct addition of 50 uL formaldehyde in Hank's Balanced Salt Solution (HBSS) to a final concentration of 3.7%. After incubation in the fixation medium for 30 min at room temperature (293-298 K), cells were rinsed twice with HBSS and treated with cell permeabilization buffer (16 uL of 0.5% Triton X-100) for 10 min at room temperature (293-298 K) before labeling. For mitochondrial membrane potential and mitochondrial measurements, pre-fixed cells were incubated with 50 uL of MitoTracker Red CMXRos (Invitrogen) at a concentration of 250 nM for 30 min before fixation. In the remaining cases, post-fixed cells were labeled by incubation with a multiplexed mixture of primary antibodies in HBSS for 60 min at room temperature (293-298 K) to detect immunoreactivity of c-Jun (1:500), phospho-histone H3 (1:100), phospho-histone H2A.x (1:200), p53 (1:400), alpha-tubulin (1:200) and Hoechst 33342 (2 ug/mL). Cells were labeled for multiplexed imaging on two separate plates: a) Hoechst 33342, MitoTracker Red, phospho-histone H3, and alpha-tubulin, and b) Hoechst 33342, phospho-histone H2A.x, and c-Jun. A final rinse with HBSS (50 uL) was performed before analysis. The primary and secondary antibodies for the proteins were phospho-histone H3 (rabbit anti-phospho-histone H3 and FITC-donkey anti-rabbit IgG), phospho-histone H2A.x (mouse anti-phospho-histone H2A.x and FITC-donkey anti-mouse IgG), c-Jun (rabbit anti-phospho-c-Jun and Cy3-donkey anti-rabbit IgG), p53 (sheep anti-p53 and Cy5-donkey anti-sheep IgG), alpha-tubulin (mouse anti-alpha-tubulin and Cy5-donkey anti-mouse IgG). These antibodies are available as the CellCiphr HepG2 assay kit (Millipore).Digital images of each well were captured using a Cellomics ArrayScan VTI (Thermo Scientific Cellomics) (0.8 NA objective, 0.63x optical coupler, and XF-93 filter set) at 20x magnification. The images were acquired using the autofocus feature of the ArrayScan instrument, which entails the following steps. First, the camera focuses on channel 1 (Hoechst 33342), where nuclei are identified. Second, a Z offset of 1 um is used for capturing mitochondria (MitoTracker Red). […]
As a reminder, the AC50 is the midpoint of the concentration-response curve, whichever way the signal moves. Regarding `CNC(=O)Oc1cccc(N=CN(C)C)c1`, the AC50 was 96.5 µM (active). Consider `C#CCN1C(=O)COc2cc(F)c(N3C(=O)C4=C(CCCC4)C3=O)cc21`, for which the result was inactive.

Turning to `CC1(C)C(C=C(Cl)Cl)C1C(=O)OC(C#N)c1ccc(F)c(Oc2ccccc2)c1` (stereo not given), the compound was called inactive. On to `O=C(O)COc1ccc(Cl)cc1Cl`, for which the compound was classed as inactive. Consider `CC[C@H](C)[C@H]1O[C@]2(C=C[C@@H]1C)C[C@@H]1C[C@@H](C/C=C(\C)[C@@H](O[C@H]3C[C@H](OC)[C@@H](O[C@H]4C[C@H](OC)[C@@H](O)[C@H](C)O4)[C@H](C)O3)[C@@H](C)/C=C/C=C3\CO[C@@H]4[C@H](O)C(C)=C[C@@H](C(=O)O1)[C@]34O)O2` (tested in a mixture with another compound), for which the result was inactive. For the compound `COP(=S)(OC)Oc1ccc(SC)c(C)c1`, the outcome was inactive.

Take `O=C1c2ccccc2C(=O)N1SC(Cl)(Cl)Cl`: the AC50 is 30.8 µM (active).

`O=[N+]([O-])/N=C1\NCCN1Cc1ccc(Cl)nc1`: the call was inactive. With `CCOCN(C(=O)CCl)c1c(C)cccc1CC`, the AC50 is 9.99 µM (active). `C[C@H]1[C@H](c2ccc(Cl)cc2)SC(=O)N1C(=O)NC1CCCCC1`: the half-maximal activity concentration (AC50) was 33.5 µM (active).

As for `CC(C)(C)C(O)/C(=C\c1ccc(Cl)cc1Cl)n1cncn1` (stereo not given), the AC50 was 15.3 µM (active). `O=C(O)CCCOc1ccc(Cl)cc1Cl`: the compound was called inactive.

Turning to `CN1CSC(=S)N(C)C1`, the half-maximal activity concentration (AC50) is 21.9 µM (active). Regarding `CCOc1nc(NC)nc(NC(=O)NS(=O)(=O)c2ccccc2C(=O)OC)n1`, the result was inactive. `CNC(=O)CSP(=S)(OC)OC`: the call was inactive.

For `O=C(O)C(F)(F)C(F)(F)C(F)(F)C(F)(F)C(F)(F)C(F)(F)C(F)(F)F`, the compound was classed as inactive and the AC50 was 108 µM (active).

Consider `CCN(CC)C(=O)SCc1ccc(Cl)cc1`, for which the compound was classed as inactive.

For `CCc1ccc(C(=O)NN(C(=O)c2cc(C)cc(C)c2)C(C)(C)C)cc1`, the AC50 was 43.6 µM (active). As for `ClC1C(Cl)C(Cl)C(Cl)C(Cl)C1Cl` (stereo not given), the AC50 was 57.2 µM (active) and the compound was classed as inactive. Take `COP(=O)(OC)OC=C(Cl)Cl`: the AC50 was 78 µM (active). `CCC(C)(NC(=O)c1cc(Cl)c(C)c(Cl)c1)C(=O)CCl` (stereo not given): the result was inactive. Take `COc1nn(CSP(=S)(OC)OC)c(=O)s1`: the compound was called inactive. For the compound `CCCN(CCC)c1c([N+](=O)[O-])cc(C(F)(F)F)cc1[N+](=O)[O-]`, the AC50 was 109 µM (active).

As to `Oc1ccc(Cl)cc1Cc1ccccc1`, the result was inactive and the concentration at half-maximal activity (AC50) is 70 µM (active) [middle of 6 runs].

With `O=S1OCC2C(CO1)C1(Cl)C(Cl)=C(Cl)C2(Cl)C1(Cl)Cl` (stereo not given), the half-maximal activity concentration (AC50) was 100 µM (active).

With `CC(C)(C)C(O)C(Oc1ccc(Cl)cc1)n1cncn1` (stereo not given), the outcome was inactive; the half-maximal activity concentration (AC50) is 90.5 µM (active) and 96.3 µM (active) and 36.1 µM (active). For `Cc1[nH]c(=O)n(C(C)(C)C)c(=O)c1Cl`, the compound was classed as inactive. On the same count and under the same terms, for `CNC(=O)/C=C(\C)OP(=O)(OC)OC` the value was “inactive”; for `OCCOc1ccccc1`, “inactive”. Regarding `COP(=S)(OC)Oc1ccc([N+](=O)[O-])cc1`, the outcome was inactive. For `CCS(=O)(=O)c1cccnc1S(=O)(=O)NC(=O)Nc1nc(OC)cc(OC)n1`, the compound was called inactive. Turning to `[2H]C1([2H])[n+]2ccccc2-c2cccc[n+]2C1([2H])[2H]`, the AC50 is 35.1 µM (active). The same measure, in the same setting: with `O=S(=O)(O)C(F)(F)C(F)(F)C(F)(F)C(F)(F)C(F)(F)C(F)(F)C(F)(F)C(F)(F)F` the figure was 111 µM (active) [middle of 5 runs].

`O=C(NC(=O)c1c(F)cccc1F)Nc1ccc(OC(F)(F)C(F)OC(F)(F)F)c(Cl)c1` (stereo not given): the result was inactive.

In the case of `COC(=O)c1ccccc1CS(=O)(=O)NC(=O)Nc1nc(OC)cc(OC)n1`, the compound was classed as inactive.

On to `N#Cc1c(Cl)c(Cl)c(Cl)c(C#N)c1Cl`, for which the AC50 is 0.452 µM (active).
